Bioassay records: PubChem BioAssay, National Center for Advancing Translational Sciences (NCATS)
SARS PLpro yeast: inhibitors of SARS-CoV papain-like protease in yeast | S. cerevisiae expressing SARS-CoV PLpro, growth rescue | Potency, µM (highest dose often 32.9 µM), without a hit: at the top dose activity, positive = growth rescue, actives largely listed as activators | 330,000 compounds, 0.19% hits | AID 485353; calls by dose curve; also: potency is read from the fitted curve at half-maximal effect; 0% is about no effect; nearly all actives have a fitted effect of over 55% in size
Pf growth 48h: P. falciparum growth inhibition at 48 hours (one generation) | P. falciparum luciferase growth in erythrocytes, 48 h | Potency, µM (series often up to 28.7 µM), without a hit: at the top dose activity change, negative = inhibition, hits mostly inhibitors | 310,000 compounds, 5.9% hits | AID 504832; also: potency is read from the fitted curve at half-maximal effect; % is scaled to controls: 0 for no effect and ±100 for the full control effect
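Luciferase-expressing parasites in RBCs, 2% Hct / 0.1% parasitemia final; RPMI 1640 + 0.5% Albumax; 37 C, 5% CO2, one generation; luminescence read-out, lower signal = inhibition.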
HCV inh: blocks hepatitis C virus. Huh7.5.1 HCVcc-Cre infection, luciferase reporter, 44 h. Potency, µM (doses to about 41.8 µM), without a hit: at the highest dose activity change, negative = inhibition, most hits filed as inhibitors. 340,000 compounds, 3.4% hits. AID 651820; also: potency is read from the fitted curve at half-maximal effect; % is scaled to controls: 0 for no effect and ±100 for the full control effect
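Infectious HCVcc-Cre (~0.5 moi) was added to cells just after compound, with cells seeded 4 h earlier at 1,000 per well. Luciferase activity after 44 h culture reported infection; substrate was incubated 15 min at room temperature before reading.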
Pf growth 96h: P. falciparum growth inhibition at 96 hour, primary screen for plastid delayed-death inhibitors | Potency, µM (highest dose often 28.7 µM), for inactives: top-dose activity change, negative = inhibition, most hits filed as inhibitors | AID 504834 | P. falciparum luciferase reporter growth, 96 h | 320,000 compounds, 6.9% hits; also: potency is read from the fitted curve at half-maximal effect; % is scaled to controls: 0 for no effect and ±100 for the full control effect
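Luminescence readout: decreased luciferase signal marks inhibited growth of reporter-expressing P. falciparum in infected red cells (2% hematocrit, 0.05% parasitemia final), exposed to compound two generations (96 h, 37 C, 5% CO2).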
HCMV inh: blocks human cytomegalovirus replication; HFF cells, HCMV-luciferase reporter, 72 h; active compounds read low; activity change, negative = inhibition, % at 57.5 µM; 410,000 compounds, 4.5% hits; AID 1259415; in the data active = activity change below about -60%; inconclusive = no clear call, values can overlap the other calls; inactive = above about -39%; also: % is scaled to controls: 0 for no effect and ±100 for the full control effect
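HFF cells seeded 16 h at 37C, treated with compounds, infected with luciferase-reporter HCMV at MOI 1 PFU/cell; luciferase read at 72 h post infection, normalized to buffer-only and Salinomycin controls.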
Sm TGR block: blocks Schistosoma mansoni thioredoxin glutathione reductase; Q962Y6; purified TGR, DTNB reduction, TNB absorbance 405 nm; Potency, µM (titrated, usually from 114 µM), without a hit: at the top dose activity change, negative = inhibition, actives largely listed as inhibitors; 360,000 compounds, 3% hits; AID 485364; also: potency is read from the fitted curve at half-maximal effect; % is scaled to controls: 0 for no effect and ±100 for the full control effect; nearly all actives have a fitted effect of over 60% in size
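TGR 20 nM + NADPH 100 uM (dispensed conc.), cpd preinc 15 min RT; start with NADPH (500 uM addition) then DTNB (15 mM addition). Kinetic TNB absorbance, 405 nm filter. Four-parameter Hill fit across titration.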
* marks the source's active call; other numbers are inactive results; i = inactive; ? = inconclusive; . = no result shown; [ ] = another dose, or the depositor's remark. An excerpt weighted towards active compounds, which were near 15% of everything screened. Unless noted, calls follow the shape of the dose curve; as a rule, active = well fitted curve in the direction sought with a large enough effect; inconclusive = small, poorly fitted or top-dose-only effect, or another doubt; inactive = no such curve, though single readings can be large; an effect the other way counts as inactive or inconclusive.

SMILES	SARS PLpro yeast	Pf growth 48h	HCV inh	Pf growth 96h	HCMV inh	Sm TGR block
Cc1cccc(C)c1NC(=O)c1oc2c(c1C)-c1nn(Cc3ccccc3)cc1CC2	.	.	.	.	-82*	6%
Cc1nc(-n2nnc3ccccc32)c2c3c(sc2n1)CCCC3	1%	-8%	?	3%[5.75 µM]	?	9%
CC(=O)Nc1ccc(-c2csc(NC(=O)C3CC(=O)N(c4ccc5c(c4)OCCO5)C3)n2)cc1 (stereo unspecified)	0%	?	?	?	?	2%
Cc1nn(Cc2ccccc2)c(Cl)c1/C=N/NC(=O)CNc1cccc(C(F)(F)F)c1	5%	?	?	12µM*	5	-2%
CCN(CC)CCCNc1oc(-c2ccc(OC)c(OC)c2)nc1C#N	-4%	-4%	?	.	46	7%
CC(NC(=O)c1ccc(N(C)C)cc1)C(c1cccs1)N1CCN(C)CC1 (stereo unspecified)	3%	-1%	10µM*	-19%	-17	-2%
CCOc1ccc(CCNC(=O)CCn2ccc3cc(S(=O)(=O)N4CCCC4)ccc32)cc1	-6%	?	13µM*	?	-8	-2%
O=C(CCS(=O)(=O)c1cccc2nsnc12)NC1CCCCC1	-5%	33%	7%	93%	7	?
O=C(c1ccc(F)cc1)C1CCN(CCn2c(=O)[nH]c3ccccc3c2=O)CC1	-1%	6.6µM*	?	11µM*	-39	-8%
COC(=O)N/N=C/c1cc(Br)ccc1O	0%	0%	-3%	?	12	11%
CCNC(=O)N(C)c1c(CC)nc2ccc(C(=O)N3CCN(C(=O)c4ccco4)CC3)cn12	.	.	.	.	-8	.
COc1ccc(-c2onc(C)c2C)cc1S(=O)(=O)N1CCc2ccccc21	.	.	.	.	?	0%
CCOC(=O)c1ccc(NC(=O)c2nc[nH]c2C(=O)NCCCNC(=O)c2[nH]cnc2C(=O)Nc2ccc(C(=O)OCC)cc2)cc1	0%	0%	-5%	?	5	-1%
COc1ccc(-c2noc(CNC(=O)COc3cccc(C)c3C)n2)cc1	.	.	.	.	-36	3%
CCCCn1c(SCCN2CCCCC2)nc2c1c(=O)n(C)c(=O)n2C	.	.	.	.	-24	.
C[C@H](NC(=O)c1[nH]cnc1C(=O)Nc1cccc(Cl)c1)c1ccccc1	3%	?	-11%	?	?	-3%
O=C(O)CSc1nc(-c2cccs2)cc(C(F)(F)F)n1	7%	5%	-22%	-15%	-19	.
COc1cc(/C=N\NC(=O)C2COc3ccccc3O2)cc(OC)c1O (stereo unspecified)	-1%	?	-5%	-2%	-23	84%
Cc1ccc(C(=O)Cn2c(-c3ccccc3)noc2=O)cc1	1%	12%	2%	-1%	-20	0%
COc1ccc(C)cc1NC(=O)Cc1c(C(=O)O)c(C)cn1C	.	.	.	.	3	6%
CCC1CCCCN1C(=O)CSc1nc2c([nH]c3ccccc32)c(=O)n1-c1cccc(OC)c1 (stereo unspecified)	.	.	.	.	-91*	-1%
COc1ccc(-c2cccc(C3CC=CC4C3C(=O)N(Cc3ccccc3)C4c3cc(C)ccc3F)c2)cc1 (stereo unspecified)	-1%	6.6µM*	.	6.6µM*	.	3%
NC(=O)N1c2ccccc2C=Cc2ccccc21	2%	?	?	?	-19	9%
Cc1nn(Cc2ccccc2)c2c1C(c1ccncc1)C(C#N)=C(N)O2 (stereo unspecified)	0%	-17%	-16%	?	-3	?
O=C(NC(Cc1ccccc1)C(=O)NC(Cc1ccccc1)C(=O)O)c1ccccc1 (stereo unspecified)	1%	-17%	-17%	48%	-24	28µM*
SMILES	SARS PLpro yeast	Pf growth 48h	HCV inh	Pf growth 96h	HCMV inh	Sm TGR block
c1ccc(C[n+]2csc3ccccc32)cc1	-30%	34%	-11%	32%	61	4.5µM*
CN(c1ccccc1)S(=O)(=O)c1cccc(NC(=O)CCNC(=O)c2ccc([N+](=O)[O-])cc2)c1	13%	.	11µM*	.	19	.
CCOc1ccccc1N1C(=O)c2ccc(S(=O)(=O)c3ccc(C(=O)O)cc3)cc2C1=O	11%	20%	4%	0.17µM*	-3	3%
CCCOc1cc(NCc2ccccc2)c2ncn(C(C)C)c2c1	7%	8.3µM*	?	2.6µM*	16	3%
CC1CCc2c(N3CCC(O)CC3)c(F)cc3c(=O)c(C(=O)O)cn1c23 (stereo unspecified)	.	15µM*	9%	6µM*	36	-9%
Cc1ccc(C(=O)N2CCN(S(=O)(=O)c3ccc(C)cc3)CC2)cc1	24%	-17%	-2%	13µM*	-29	.
CC(=O)c1cccc(-c2ccc3c(c2)C(C)(Cc2ccccc2C#N)C(=O)N3)c1 (stereo unspecified)	.	.	.	.	-66*	.
COC(=O)[C@H]1[C@H]2C[C@@H]3c4[nH]c5cc(OC)ccc5c4CCN3C[C@H]2C[C@@H](OC(=O)/C=C/c2cc(OC)c(OC)c(OC)c2)[C@@H]1OC	.	0.74µM*	?	0.93µM*	-29	-26%
CCOc1ccc(NC(=O)c2ccc3c(c2)CCN3S(=O)(=O)CC)cc1	.	.	.	.	-31	-1%
CCOC(=O)CSc1nc(-c2ccc(F)cc2)cc(C(F)(F)F)c1C#N	.	.	.	.	17	2%
CN1CCN(S(=O)(=O)c2ccc(Sc3nnnn3-c3ccccc3)c([N+](=O)[O-])c2)CC1	-4%	?	13%	?	12	7.1µM*
O=c1c(O)c(-c2ccccc2)oc2cc(O)cc(O)c12	-9%	.	-28%	.	5	.
CCOC(=O)c1ccc(-n2c(=S)sc3c(=O)[nH]c(C)nc32)cc1	1%	8%	10%	30%	.	12%
CCN(CC(=O)Nc1ccc(NC(C)=O)cc1)C(=O)c1cccc(S(=O)(=O)N2c3ccccc3CC2C)c1 (stereo unspecified)	2%	?	19%	?	-7	-3%
O=C(Nc1ccc(Cl)cc1)c1ccc(OCC2CCCO2)cc1 (stereo unspecified)	-2%	196%	-30%	i	-25	-4%
Cc1ccc(Nc2nnc(SCC(=O)c3ccc(Br)s3)s2)c(C)c1	-11%	-4%	7%	1µM*	4	1%
COc1cccc(CNC(=O)COC(=O)c2c(NC(C)=O)sc(C)c2C)c1	-11%	.	-11%	.	-17	.
COC(=O)c1cccc(NC(=S)Nc2ccccc2Cl)c1	2%	49%	-20%	-9%	12	22µM*
Cn1c(=O)oc2cc(NC(=O)CCl)ccc21	17%	5.2µM*	?	6.6µM*	-106*	10µM*
CC(C)c1ccc(S(=O)(=O)c2cc3cc(Br)ccc3oc2=O)cc1	8%	17%	6%	44%	-12	?
CN(C)S(=O)(=O)c1cccc(NC(=O)c2ccccc2OCc2ccc(F)cc2)c1	1%	12µM*	6.3µM*	?	-34	9%
Cc1nnc(N2CCC(C(=O)NC(C)C)CC2)c2nn(-c3ccc(Cl)cc3)c(C)c12	.	.	.	.	4	-1%
CC(C)(C)NC(=O)C(c1ccco1)N(C(=O)Cn1nnc(-c2ccc(F)cc2)n1)c1ccccc1F (stereo unspecified)	4%	?	?	1%	.	-7%
